Data from PubChem BioAssay AID463173 (ICCB-Longwood Screening Facility, Harvard Medical School, 2010).
The whole screen tested about 52,000 compounds, of which about 4,300 (8.3%) were called active. For the sample, actives were picked, then their nearest neighbours and some compounds at random. Unmarked numbers belong to inactive results. Cut-off read from the data, not from the text of the source: active = survival mostly below about 52% (no sharp cut-off); inactive = mostly above about 56%.

Each molecule was assayed on DeltatarO mutant (assay: S. aureus survival, RN4220 and DeltatarO strains – OD600, teichoic acid synthesis inhibitors, primary screen (AID 463173)). Details: S. aureus RN4220 wild type/DeltatarO growth, OD600, 18 h, stronger effect = lower value, screened at 18.75 µg/mL (by protocol).
CCn1c(SC)nnc1C1CCCN(Cc2ccccc2)C1 (stereo not drawn) was tested, and the survival was 100%. O=C(Nc1ccc(C(=O)OCc2cc(=O)n3ccsc3n2)cc1)c1cccc(F)c1 gave a survival of 102%. For Cc1ccc(C)c(CN2C(=O)c3ccccc3Sc3ccc(C(=O)NCCCOC(C)C)cc32)c1, the survival was 89%. Molecule COc1cc(NC(=O)c2cc3ccccn3n2)cc(OC)c1OC has a survival of 69%. For COc1ccc(-n2c(/C=C/c3cc(OC)c(OC)cc3OC)nc3cc4ccccc4cc3c2=O)cc1Cl, the survival was 115%. In the case of CCOC(=O)c1c(NC(=O)CC)sc(C(=O)OC)c1C, the survival was 75%. With Cc1cc(C)c(S(=O)(=O)NCCc2cc3cc(C)c(C)cc3[nH]c2=O)c(C)c1 the survival was 63%. Cc1nc2ccccn2c(=O)c1NC(=O)c1cccc(F)c1 gave a survival of 71%. COc1ccc(NC(=O)c2nn(C)c3c2CS(=O)(=O)c2ccccc2-3)cc1Cl was tested, and the survival was 56% (active). Work on Fc1ccc(N2CCN(c3nc4ccccc4c4nc(-c5cccnc5)nn34)CC2)cc1 yielded a survival of 93%. With CCCCCOC(=O)CSc1nc2sc3c(c2c(=O)n1Cc1ccccc1)CC(C)(CC)OC3 (stereo not drawn) the survival was 46% (active). With Cc1ccccc1CNC(=O)CCCn1c(=O)c2cccn2c2cccnc21 the survival was 114%. O=S(=O)(Nc1cccc(-c2ccc(N3CCCCC3)nn2)c1)c1cccc(F)c1 was tested, and the survival was 91%. Cc1nc2c(-c3ccccc3)c(C)[nH]n2c(=O)c1Cc1ccc(C(C)C)cc1 was tested, and the survival was 11% (active). With Cc1nn(-c2ccc(F)cc2)c(-n2cccc2)c1C(=O)NCCc1ccc(Cl)cc1 the survival was 68%. CCN(CC)C(=O)c1sc2c(c1C)c(=O)n(-c1ccc(C)c(C)c1)c(=O)n2CC(=O)Nc1ccc(OC)cc1OC was tested, and the survival was 78%. Work on O=C(NCc1ccco1)c1ccc2c(c1)N(Cc1ccc(F)cc1)C(=O)c1ccccc1S2=O (stereo not drawn) yielded a survival of 76%. For Cc1oc2ccc(NS(=O)(=O)c3ccc(F)cc3)cc2c1C(=O)O, the survival was 193%. CCc1ccccc1NC(=O)c1cc2sc(Cl)cc2n1CC gave a survival of 77%. For O=C(Nc1cccc(F)c1)c1oc2ccccc2c1NC(=O)C12CC3CC(CC(C3)C1)C2, the survival was 72%. For CCCCN(C(=O)C1CCC1)c1nnc(-c2ccncc2)s1, the survival was 96%. Molecule CCn1cc(S(=O)(=O)c2cccc(C)c2)c(=O)c2cc(F)c(N3CCCCC3C)cc21 (stereo not drawn) has a survival of 83%. Work on CCOCCc1nnc(NC(=O)C(=O)c2cc(C)n(-c3cccc(C)c3)c2C)s1 yielded a survival of 65%. Molecule CC1=C(c2ccc(C)cc2)S(=O)(=O)NC1=NCCCN1CCN(c2ccc(F)cc2)CC1 has a survival of 69%. With COc1ccc(C)cc1NC(=O)COc1cc(=O)n(C)c2ccccc12 the survival was 90%. In the case of COc1cc(C(=O)NCc2ccc3c(c2)CCN3C(=O)c2ccncc2)cc(OC)c1OC, the survival was 101%. With COc1ccc(N2CC(C(=O)NCc3nnnn3-c3ccc(C)c(C)c3)CC2=O)cc1 (stereo not drawn) the survival was 69%. With CC(=O)c1cc2c(cc1N/C(=N/S(=O)(=O)c1ccccc1)c1ccc(Cl)cc1)OCO2 the survival was 0% (active). Molecule Cc1nn(CCC(=O)NCc2cccc(Br)c2)c(=O)c2nn(-c3ccccc3)c(C)c12 has a survival of 92%. Work on COc1ccc(NC(=O)CSCc2cc(=O)c3cc(C)ccc3[nH]2)cc1 yielded a survival of 68%. COc1ccc(CCN2C(=O)N(c3ccc(F)cc3)C(=O)C2CC(=O)Nc2ccc(F)c(F)c2)cc1 (stereo not drawn) gave a survival of 61%. O=C(NCc1ccccc1Cl)c1cnc2sc(N3CCOCC3)nn2c1=O gave a survival of 71%. For CCOC(=O)c1cnc2ccc(OC)cc2c1Nc1ccc(OCc2ccccc2Cl)cc1, the survival was 8% (active). Molecule CCc1ccccc1N(C)C(=O)c1cc2c(s1)-c1c(C)cccc1OC2 has a survival of 60%. COc1cc(C)ccc1OCCCn1c(-c2ccc(Cl)cc2)nc2ccccc2c1=O gave a survival of 62%. With Cc1ccccc1CN1C(=O)c2ccccc2Sc2ccc(C(=O)NC3CCCCC3)cc21 the survival was 71%. In the case of CCOC(=O)c1cccc(NC(=O)CCc2c(C)nc3cc(-c4ccc(Cl)cc4)nn3c2C)c1, the survival was 35% (active). Cc1ccccc1NC(=O)Cn1c(=O)n(CCC(=O)NCc2ccc3c(c2)OCO3)c(=O)c2sccc21 gave a survival of 150%. COc1ccc(OC)c(NS(=O)(=O)c2ccc3[nH]c4c(c3c2)CCCCC4)c1 showed a survival of 77%. With COc1cccc(Cn2c(SCC(=O)N(C)c3ccccc3)nc3ccccc32)c1 the survival was -4% (active). Molecule O=C(NCc1ccccc1F)c1ccc(CSc2nc3cccnc3n2Cc2ccccc2)cc1 has a survival of 75%. For COCCN(Cc1ccco1)C(=O)c1cc2c(Cl)nc3ccc(C)cc3c2s1, the survival was 92%. For CN(Cc1ccccc1)C(=O)CSc1c2c(nc3ccc(Cl)cc13)CCCC2, the survival was 0% (active). For Cc1cccc(CN2CCN(CC(=O)NCc3ccc(Cl)cc3)C2=O)c1, the survival was 72%. With CCc1ccc2oc(-c3ccc(NC(=O)c4cc5ccccc5o4)cc3)nc2c1 the survival was 40% (active). With O=C(CCc1ccccc1)NCc1nc2cccnc2n1Cc1ccc(F)cc1 the survival was -4% (active). Cn1cnc(S(=O)(=O)N2CCC(C(=O)NCc3ccccc3Cl)CC2)c1 gave a survival of 118%. COc1cc(Cl)c(C)cc1NC(=O)CCn1cnc2onc(-c3ccc(F)cc3)c2c1=O showed a survival of 77%. Molecule O=C(O)C1C2C=CC(C2)C1C(=O)NCCO (stereo not drawn) has a survival of 82%. CCOc1ccc(CCNC(=O)CN2C(=O)COc3ccc(S(=O)(=O)N4CCCC4)cc32)cc1 showed a survival of 69%. For COc1ccccc1NC(=O)c1sc2nc(-c3cc4cc(Cl)ccc4oc3=O)[nH]c(=O)c2c1C, the survival was 45% (active). With Cc1cccc(OCc2nnc(SCC(N)=O)o2)c1 the survival was 91%. In the case of CCCOc1ccc(C(=O)NCC2OCCc3ccccc32)cc1 (stereo not drawn), the survival was 49%. Cc1ccc(-n2nc(C(=O)N3CCN(c4ccccc4F)CC3)c3c4ccccc4n(C)c3c2=O)cc1 showed a survival of 88%. COc1ccc(OC)c(C2Nc3c(C)cc(C)cc3-c3cc(C)nn32)c1 (stereo not drawn) was tested, and the survival was -3% (active). Cc1c(-c2cccc(NC(=O)Nc3ccccc3)c2)nc2ncccn12 was tested, and the survival was 76%. O=C(NCc1cccc(Br)c1)C1CCCCN1S(=O)(=O)c1ccc(F)cc1 (stereo not drawn) gave a survival of 89%. CNC(=O)c1c(NC(=O)c2ccc(S(=O)(=O)N3CCCC(C)C3)cc2)sc2c1CCC2 (stereo not drawn) gave a survival of 92%.
